In PubChem BioAssay (NCI):
About 83,000 compounds went through this panel and 20% of them were active in at least one assay; those are over-represented in the sample as a whole.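 Note: values are percent growth. 100 is the growth of untreated cells, values between 100 and 0 indicate rising inhibition; between -100 and 0 indicates cell death.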 Unmarked numbers belong to inactive results. Calls of active or inactive are those of the source. How the source made its calls: active means growth percent below 10; inactive means the rest.

These compounds were tested on HL-60(TB) leukemia (assay: NCI-60 one-dose screen, 48 h (100 = growth as untreated, 0 = no growth, -100 = all killed)). Settings: 10 µM unless noted.
In the case of `CO[C@H]1CC(O[C@@H]2/C(C)=C/C[C@@H]3C[C@@H](C[C@]4(C=C[C@H](C)[C@@H](C5CCCCC5)O4)O3)OC(=O)[C@@H]3C=C(C)[C@@H](O)[C@H]4OC/C(=C\C=C\[C@@H]2C)[C@]43O)O[C@@H](C)C1O[C@H]1C[C@H](OC)[C@@H](O)[C@H](C)O1` (stereo not given in full), the growth is reported as -50.5% (active). `Cc1cc(SC#N)cc(C(C)(C)C)c1O` showed a growth of 74.3%. `Oc1c(C(Nc2ccccc2)c2ccccc2)ccc2cccnc12` (stereo not given) showed a growth of 15.7%. For `O=C(Nc1cccc2c1C(=O)c1cccc(NC(=O)c3ccc(C(=O)Nc4cccc5c4C(=O)c4cccc(NC(=O)c6ccccc6)c4C5=O)cc3)c1C2=O)c1ccccc1`, the growth was 83.4%. Compound `CSc1nc2ccccc2cc1/C=C1/C=C(c2ccccc2)NC1=O` has a growth of 85.7%. With `CCC(C)N(CCNc1cc(OC)cc2cccnc12)CC(C)C` (stereo not given) the growth was 73.9%. Compound `O=C(Nc1ccc(F)cc1)c1c(NC(=O)C(F)(F)F)sc2c1CCCCC2` has a growth of 17.1%. With `CCN(CC)c1ccc(/C=N/NC(=O)Cc2ccc(Nc3ccnc(C(F)(F)F)c3)cc2)c(O)c1` the growth was 0.765% (active). Compound `O=C(Nc1cccc(-c2nc3ccccc3[nH]2)c1)c1cccc(NC(=O)c2ccco2)c1` has a growth of 88.9%. Work on `CCCCCCCCCCOC(C)=O` yielded a growth of 107%. For `CCN1CCN(CC(=O)Nc2nc3ccc(NCc4ccc(Br)cc4)cc3s2)CC1`, the growth was 20.1%. `COc1ccc(/C=C2\Oc3cc(OCCCCN4CCCC4)ccc3C2=O)cc1` showed a growth of 92.1%. `C#CCOc1ccc2ncnc(Nc3cccc(CNC(=O)C=C)c3)c2c1` gave a growth of 97.4% [8.25 µM]. In the case of `Cn1c(-c2ccccc2)c(/C=C/C2=[N+](C)c3ccccc3C2(C)C)c2ccccc21`, the growth is reported as -52.5% (active). `C=C1C(=O)O[C@H]2[C@H]1CC/C(COC(=O)/C=C\C(=O)NCc1ccc(Cn3c(=O)sn(CCCI)c3=O)cc1)=C\CC[C@@]1(C)O[C@@H]21` was tested, and the growth was -36.6% (active). With `c1ccc(-c2nc3sc(C(c4ccccc4)c4ccccc4)nn3c2-c2ccccc2)cc1` the growth was 112%. For `Cn1c(Nc2ccc(C(F)(F)F)cc2)nc2cc(Oc3ccnc(-c4ncc(C(F)(F)F)[nH]4)c3)ccc21`, the growth was 30.3%. Compound `CC1=C(C(=O)OCC2CCN(C(=O)OC(C)(C)C)CC2)[C@H](c2cccc(C#N)c2)C2=C(CC(C)(C)CC2=O)N1` has a growth of 27.5%. `C(CCCC1=NCCO1)CCCC1=NCCO1` was tested, and the growth was 112%. Work on `Cc1cc[n+](CCCCCCCCCC[n+]2ccc(C)cc2)cc1` yielded a growth of 95.3%. For `CCCCCCCCCCCCCCCCCC1=NCCN1CS(=O)(=O)O`, the growth was 24.2%. Work on `C=CCOC(=O)C1=C(C)N(CC)C(=O)N(CC)C1c1c(Cl)n(C)c2ccccc12` (stereo not given) yielded a growth of 96.9%. In the case of `C/C(=N\Nc1cccc(Cl)n1)c1ccccn1`, the growth is reported as -9.92% (active). For `Cc1ccc(S(=O)(=O)n2cc(C(=O)C(=O)N3CCCCC3)c3ccccc32)cc1`, the growth was 85%. `CC1=CC(=O)C(C(C)=Nc2ccccc2Cl)C(=O)O1` (stereo not given) gave a growth of 101%.
